Where “and” joins values, the source holds several entries; their conditions need not be identical. Equal values may be shown once. Inconclusive results are not listed. A structure can be active in one record and inactive in another. Calls of active or inactive are those of the source. The calls were made as follows, unless noted: active = hit-call score of the fitted dose curve at least 0.9, where 1 is the maximum; inactive = score below 0.9.
Experiments:
[1] = read-out: Collagen III, COL3A1 (gene 1281); assay: BSK_MyoF_CollagenIII: BioMAP Diversity Plus: MyoF Assay for Collagen III Biomarker Activity (AID 2284239); conditions: primary human lung fibroblasts
In short: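 Primary human lung fibroblasts (BioMAP MyoF system) exposed 24 h. Collagen III measured by ELISA; positive-direction fit relative to DMSO.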

[2] = CCTE_Mundy_HCI_hNP1_Casp3_7: CCTE's Caspase-Glo 3/7 Assay in human neuroprogenitor cells for Apoptosis, Mundy Lab (AID 2284240)
In short: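 Luminescent caspase-3/7 readout, 26.5 h post-dose, in human neural progenitor cells from WA09 embryonic stem cells. Cells grew 40–44 h at 37 °C, 5% CO2 before chemical addition. Activity analysed as signal increase over DMSO baseline.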

[3] = CCTE_Mundy_HCI_hNP1_CellTiter: CCTE's Cell Titer-Glo 2 Assay in human neuroprogenitor cells for Viability, Mundy Lab (AID 2284241; active = hit-call score of the fitted dose curve at least 0.9, where 1 is the maximum)
In short: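 Viability read as luminescent ATP content (CellTiter-Glo, 30 min room temperature) twenty-four hours after dosing, relative to DMSO. Cells: WA09-derived hNP1 neuroprogenitors on poly-L-ornithine/laminin, plated 40 to 44 hours before chemical.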

[4] = read-out: Interleukin 17F (IL17F), IL17F (gene 112744); assay: BSK_BT_xIL17F: BioMAP Diversity Plus: BT Assay for Interleukin 17F (IL17F) Biomarker Activity (AID 2284243); conditions: primary human B cells with PBMC
In short: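 Human PBMC co-cultured with B cells, compound exposure 24 h; secreted IL-17F quantified by Luminex xMAP, referenced to DMSO control. PBMC viability measured in parallel by Alamar Blue reduction.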

[5] = read-out: Actin alpha 1 (ACTA1), ACTA1 (gene 58); assay: BSK_MyoF_ACTA1: BioMAP Diversity Plus: MyoF Assay for Actin alpha 1 (ACTA1) Biomarker Activity (AID 2284244); conditions: primary human lung fibroblasts
In short: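 Cells were exposed to chemical for 24 h before a-SMA levels were quantified by ELISA in human lung fibroblasts. Increases were fitted against DMSO as negative control; parallel SRB staining (0.1% after 10% TCA fixation, 560 nm) assessed cytotoxicity.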

[6] = read-out: Interleukin 2 (IL2), IL2 (gene 3558); assay: BSK_BT_xIL2: BioMAP Diversity Plus: BT Assay for Interleukin 2 (IL2) Biomarker Activity (AID 2284245); conditions: primary human B cells with PBMC
In short: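 The BT system combines human B cells with peripheral blood mononuclear cells. Twenty-four hours after chemical dosing, secreted IL-2 was measured with xMAP bead technology, and responses were analyzed as increases over DMSO controls.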

[7] = read-out: Basic fibroblast growth factor (bFGF), FGF2 (gene 2247); assay: BSK_MyoF_bFGF: BioMAP Diversity Plus: MyoF Assay for Basic fibroblast growth factor (bFGF) Biomarker Activity (AID 2284246); conditions: primary human lung fibroblasts
In short: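 Chemicals are added to human lung fibroblast cultures and incubated 24 h. bFGF is then measured by ELISA, while parallel cultures receive SRB staining for total protein as a cytotoxicity check. Data are fitted upward against DMSO.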

[8] = read-out: Collagen IV, COL4A1 (gene 1282); assay: BSK_MyoF_CollagenIV: BioMAP Diversity Plus: MyoF Assay for Collagen IV Biomarker Activity (AID 2284247); conditions: primary human lung fibroblasts
In short: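 Human lung fibroblast system, 24 h chemical exposure. Endpoint: Collagen IV by ELISA, upward fit vs DMSO.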

[9] = read-out: Monokine induced gamma interferon (MIG), CXCL9 (gene 4283); assay: BSK_KF3CT_MIG: BioMAP Diversity Plus: KF3CT Assay for Monokine induced gamma interferon (MIG) Biomarker Activity (AID 2284248); conditions: primary human keratinocytes with fibroblasts
In short: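 Human keratinocyte–foreskin fibroblast co-culture; MIG measured by ELISA 24 h after chemical dosing, fitted upward versus DMSO. Cytotoxicity was assessed in parallel cultures by SRB total-protein staining read at 560 nm.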

[10] = read-out: Vascular cell adhesion molecule 1 (VCAM1), VCAM1 (gene 7412); assay: BSK_BF4T_VCAM1: BioMAP Diversity Plus: BF4T Assay for Vascular cell adhesion molecule 1 (VCAM1) Biomarker Activity (AID 2284249); conditions: primary human bronchial epithelial cells with fibroblasts
In short: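 Cell-surface VCAM-1 quantified by ELISA after 24 h chemical exposure of human bronchial epithelial/dermal fibroblast co-cultures, with SRB staining in parallel wells for cytotoxicity; DMSO baseline, positive-direction fitting.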

Measured: AC50

CCN(CCO)S(=O)(=O)C(F)(F)C(F)(F)C(F)(F)C(F)(F)C(F)(F)C(F)(F)C(F)(F)C(F)(F)F
active: [1] 18.9 µM and 23.2 µM | [4] 13 µM and 12.6 µM | [5] 19.5 µM | [6] 26.7 µM and 25.7 µM | [7] 43 µM | [9] 22.7 µM and 31.6 µM
inactive: [2] | [3] | [5] | [7] | [8] | [10]

O=C(c1ccccc1)c1ccc(O)cc1O
inactive: [1] | [4] | [5] | [6] | [7] | [8]

O=C(Cl)C(F)(F)C(F)(F)C(F)(F)C(F)(F)C(F)(F)C(F)(F)C(F)(F)F
not listed: [2] | [3] | [8]
inactive: all other assays above

C[Si](Cl)(Cl)CCC(F)(F)C(F)(F)C(F)(F)C(F)(F)C(F)(F)C(F)(F)F
not listed: [2] | [3] | [8]
inactive: all other assays above

CCN(CC)c1ccc(N=Nc2ccccc2)cc1
inactive: [1] | [7]
active: [4] 31 µM | [5] 23.8 µM | [6] 32.6 µM | [8] 9.37 µM

OCC(O)CC(F)(F)C(F)(F)C(F)(F)C(F)(F)C(F)(F)C(F)(F)C(F)(F)C(F)(F)F (stereo not given)
not listed: [2] | [3]
inactive: all other assays above

O=C(Cl)C(F)(F)C(F)(F)C(F)(F)C(F)(F)C(F)(F)C(F)(F)F
not listed: [2] | [3] | [8]
inactive: all other assays above

CCOC(=O)CC(=O)C(F)(F)C(F)(F)F
not listed: [2] | [3] | [8]
inactive: all other assays above

NC(=O)C(F)(F)C(F)(F)C(F)(F)F
not listed: [2] | [3] | [8]
inactive: all other assays above

OCC(O)CC(F)(F)C(F)(F)C(F)(F)C(F)(F)F (stereo not given)
not listed: [2] | [3] | [8]
inactive: all other assays above

C[C@]12CC[C@H]3C(=CCc4cc(O)ccc43)[C@@H]1CCC2=O
inactive: [1] | [5] | [6] | [7] | [8]
active: [4] 20 µM

OC(O)C(F)(F)C(F)(F)F
not listed: [2] | [3]
inactive: all other assays above

NC(=O)C(F)(F)C(F)(F)C(F)(F)C(F)F
not listed: [2] | [3]
inactive: all other assays above

OCC(F)(F)C(F)(F)C(F)(F)C(F)(F)C(F)(F)C(F)(F)CO
not listed: [2] | [3]
inactive: all other assays above

O=C1c2c(O)ccc(Nc3ccc(CCO)cc3)c2C(=O)c2c([N+](=O)[O-])ccc(O)c21
inactive: [6] | [7]
active: [1] 30.2 µM | [4] 35.3 µM | [5] 25.6 µM | [8] 34.1 µM

O=S(=O)(O)CCC(F)(F)C(F)(F)C(F)(F)C(F)(F)F
not listed: [2] | [3] | [8]
inactive: all other assays above

O=C(O)C(F)(F)C(F)(F)C(F)(F)C(=O)O
not listed: [2] | [3] | [8]
inactive: all other assays above

FC(F)(F)C(F)(F)C(F)(F)C(F)(F)C(F)(F)C(F)(F)C(F)(F)CCI
not listed: [2] | [3] | [8]
inactive: all other assays above

CO[Si](C)(CCC(F)(F)C(F)(F)C(F)(F)C(F)(F)C(F)(F)C(F)(F)F)OC
not listed: [2] | [3] | [8]
inactive: all other assays above

OCC(F)(F)C(F)(F)C(F)(F)CO
not listed: [2] | [3] | [8]
inactive: all other assays above

NCC(F)(F)C(F)(F)C(F)(F)C(F)(F)C(F)(F)C(F)(F)C(F)(F)C(F)(F)F
not listed: [2] | [3]
inactive: all other assays above

NS(=O)(=O)C(F)(F)C(F)(F)C(F)(F)C(F)(F)C(F)(F)C(F)(F)F
active: [10] 19.8 µM and 21.1 µM
not listed: [2] | [3] | [8]
inactive: all other assays above

O=C1C=CC(=O)N1c1ccc(Cc2ccc(N3C(=O)C=CC3=O)cc2)cc1
active: [1] 3.46 µM | [4] 2.45 µM | [5] 2.79 µM | [6] 4.5 µM | [7] 5.53 µM | [8] 1.99 µM

NCC(F)(F)C(F)(F)C(F)(F)C(F)(F)C(F)(F)C(F)(F)F
not listed: [2] | [3] | [8]
inactive: all other assays above

CC(C)(C)c1cc(CCC(=O)NCCCCCCNC(=O)CCc2cc(C(C)(C)C)c(O)c(C(C)(C)C)c2)cc(C(C)(C)C)c1O
inactive: [1] | [5] | [7] | [8]
active: [4] 5.33 µM | [6] 1.36 µM

FC(F)(F)C(F)(F)C(F)(F)C(F)(F)C(F)(F)C(F)(F)CC[Si](Cl)(Cl)Cl
not listed: [2] | [3] | [8]
inactive: all other assays above

CN(C(=O)C(F)(F)C(F)(F)C(F)(F)F)[Si](C)(C)C
not listed: [2] | [3] | [8]
inactive: all other assays above

O=C(O)C(F)(F)OC(F)(F)C(F)(F)OC(F)(F)C(F)(F)OC(F)(F)F
not listed: [2] | [3]
inactive: all other assays above

O=S(=O)(Cl)C(F)(F)C(F)(F)C(F)(F)C(F)(F)C(F)(F)C(F)(F)C(F)(F)C(F)(F)F
inactive: [4] | [5] | [6] | [7] | [9] | [10]
active: [1] 30 µM and 41.1 µM | [8] 41.1 µM and 30.1 µM | [10] 30 µM

CNS(=O)(=O)C(F)(F)C(F)(F)C(F)(F)C(F)(F)C(F)(F)C(F)(F)C(F)(F)C(F)(F)F
active: [4] 16.4 µM and 7.34 µM
not listed: [2] | [3] | [8]
inactive: all other assays above

CCN=C1C=CC(=C(c2ccc(N(CC)CC)cc2)c2ccc(N(CC)CC)cc2)c2ccccc21
active: [9] 2.63 µM and 2.31 µM

C=CC(=O)OCCC(F)(F)C(F)(F)C(F)(F)C(F)(F)F
active: [4] 20.1 µM and 14.3 µM | [6] 46.6 µM and 48 µM
inactive: [1] | [5] | [7] | [9] | [10]

Nc1cc([N+](=O)[O-])cc(Cl)c1O
inactive: [1] | [4] | [5] | [6] | [7] | [8]

O=S(=O)(OCC(F)(F)F)C(F)(F)C(F)(F)C(F)(F)C(F)(F)F
not listed: [2] | [3] | [8]
inactive: all other assays above

FC(F)(F)C(F)(F)C(F)(F)CC1CO1 (stereo not given)
not listed: [2] | [3] | [8]
inactive: all other assays above

— PubChem BioAssay (EPA / NIEHS)
